Experiment [1] has as its system RAW-Dual. Put plainly: NF-kB SEAP reporter activity, fold change vs agonist alone; higher = enhanced NF-kB activity. In outline: (§1)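 RAW-Dual macrophages were seeded in DMEM at 50,000 cells/well in 384-well plates, given 50 nL of library stock by pin tool, and given a PRR agonist 1 h later. Plates were held at 37 °C, 5% CO2 for 20 hours, after which supernatant was read for IRF by QuantiLuc luminescence and for NF-κB by QuantiBlue absorbance at 620 nm. Reporter activity is expressed as fold change over wells that received agonist alone. A well was called cytotoxic when IncuCyte confluency fell below 70% of agonist controls in both mask sets.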

Experiment [2] deals with RAW-Dual. Put plainly: NF-kB SEAP reporter activity, fold change vs agonist alone; cytotoxicity flag (confluency mask): not cytotoxic; library stock concentration (final ~1000-fold dilution): 10 mM; higher = enhanced NF-kB activity. In outline:
as §1

Experiment [3] deals with RAW-Dual. Nature of the experiment: NF-kB SEAP reporter activity, fold change vs agonist alone; cytotoxicity flag (confluency mask): cytotoxic (confluency <70% of control); library stock concentration (final ~1000-fold dilution): 10 mM; higher = enhanced NF-kB activity. In outline: as §1
The test system of experiment [4] is RAW-Dual. Put plainly: NF-kB SEAP reporter activity, fold change vs agonist alone; cytotoxicity flag (confluency mask): not cytotoxic; library stock concentration (final ~1000-fold dilution): 10 mM water; higher = enhanced NF-kB activity. The method in brief: as §1
Setting [5] is: library stock concentration (final ~1000-fold dilution): 10 mM, cytotoxicity flag (confluency mask): not cytotoxic, agonist: Imiquimod (TLR7) […].
Where [6] appears, read: library stock concentration (final ~1000-fold dilution): 10 mM, cytotoxicity flag (confluency mask): not cytotoxic, agonist: MPLA (TLR4) […].
Setting [7] is: agonist: ODN 1826 (TLR9) 0.5 ug/mL.
Setting [8] is: agonist: Pam2CSK4 (TLR2/6) 0.1 ug/mL.
Where [9] appears, read: agonist: Pam3CSK4 (TLR2/1) 0.1 ug/mL.
Setting [10] is: library stock concentration (final ~1000-fold dilution): 10 mM, cytotoxicity flag (confluency mask): cytotoxic (confluency <70% of control), agonist: Imiquimod (TLR7) […].
The mark [11] stands for this setting: library stock concentration (final ~1000-fold dilution): 10 mM, cytotoxicity flag (confluency mask): cytotoxic (confluency <70% of control), agonist: MPLA (TLR4) […].
The mark [12] stands for this setting: library stock concentration (final ~1000-fold dilution): 10 mM water, cytotoxicity flag (confluency mask): not cytotoxic, agonist: Imiquimod (TLR7) […].
Setting [13] is: library stock concentration (final ~1000-fold dilution): 10 mM water, cytotoxicity flag (confluency mask): not cytotoxic, agonist: MPLA (TLR4) […].

In all, about 2,900 compounds were measured (“NF-kB SEAP reporter activity, fold change vs agonist alone”: median about 0.99, highest 2% from about 2.6 on). The list comes from a sample in which the highest values are over-represented; it also holds similar structures and randomly drawn compounds.

As for `CC1CCC/C=C/C2CC(O)CC2C(O)/C=C/C(=O)O1` (stereo not drawn), the “NF-kB SEAP reporter activity” value is 1.48 in experiment [1] (setting [5]); 0.636 in experiment [1] (setting [6]); 0.305 in experiment [2] (agonist: LPS (TLR4) 0.1 ug/mL); 0.297 in experiment [2] (setting [7]); 0.209 in experiment [2] (setting [8]); 0.469 in experiment [2] (setting [9]).

For `Cn1c(CCCCCCC(=O)NO)nc2cc(N(CCCl)CCCl)ccc21`, the “NF-kB SEAP reporter activity” value in experiment [1] (setting [10]) was found to be 1.62; in experiment [1] (setting [11]), 2.33; in experiment [3] (agonist: LPS (TLR4) 0.1 ug/mL), 3.35; in experiment [3] (setting [7]), 1.5; in experiment [3] (setting [8]), 1.55; in experiment [3] (setting [9]), 1.91.

Regarding `O=C(O)CCCc1ccc(N(CCCl)CCCl)cc1`, the “NF-kB SEAP reporter activity” value in experiment [1] (setting [5]) came out at 0.998; in experiment [1] (setting [6]), 1; in experiment [2] (agonist: LPS (TLR4) 0.1 ug/mL), 0.89; in experiment [2] (setting [7]), 1.04; in experiment [2] (setting [8]) it was 1.21; in experiment [2] (setting [9]), 1.24.

Regarding `Cl.O=C(O)Cc1c[nH]cn1`, the “NF-kB SEAP reporter activity” value is 0.935 in experiment [1] (setting [5]); 1.05 in experiment [1] (setting [6]); 1.34 in experiment [2] (agonist: LPS (TLR4) 0.1 ug/mL); 0.991 in experiment [2] (setting [7]); 0.973 in experiment [2] (setting [8]); 0.728 in experiment [2] (setting [9]).

In the case of `CNC1C(O)C(OC2C(N)CC(N)C(OC3OC(C(C)O)C(O)C(O)C3N)C2O)OCC1(C)O.O=S(=O)(O)O.O=S(=O)(O)O` (stereo not drawn), the “NF-kB SEAP reporter activity” value came to 0.947 in experiment [1] (setting [12]); 1.07 in experiment [1] (setting [13]); 1.15 in experiment [4] (agonist: LPS (TLR4) 0.1 ug/mL); 1.26 in experiment [4] (setting [7]); 1.15 in experiment [4] (setting [8]); 1.12 in experiment [4] (setting [9]).

As to `CC12NC(Cc3ccccc31)c1ccccc12.O=C(O)/C=C\C(=O)O` (stereo not drawn), the “NF-kB SEAP reporter activity” value was found to be 1.16 in experiment [1] (setting [5]); 1.1 in experiment [1] (setting [6]); 1.25 in experiment [2] (agonist: LPS (TLR4) 0.1 ug/mL); 0.851 in experiment [2] (setting [7]); 1.13 in experiment [2] (setting [8]); 1.15 in experiment [2] (setting [9]).

Turning to `COc1cc(C)[nH]c(=O)c1CNC(=O)c1c(C)n(C(C)C2CCN(CC(F)(F)F)CC2)c2ccccc12` (stereo not drawn), the “NF-kB SEAP reporter activity” value came to 0.35 in experiment [1] (setting [5]); 0.914 in experiment [1] (setting [6]); 0.78 in experiment [2] (agonist: LPS (TLR4) 0.1 ug/mL); 0.953 in experiment [2] (setting [7]); 0.647 in experiment [2] (setting [8]); 0.74 in experiment [2] (setting [9]).

Turning to `CC(N)C(=O)NC(CO)C(=O)NC(C(=O)NC(C(=O)NC(C(=O)NC(CC(N)=O)C(=O)NC(Cc1ccc(O)cc1)C(=O)NC(C(N)=O)C(C)O)C(C)O)C(C)O)C(C)O` (stereo not drawn), the “NF-kB SEAP reporter activity” value in experiment [1] (setting [12]) stood at 0.968; in experiment [1] (setting [13]), 1.05; in experiment [4] (agonist: LPS (TLR4) 0.1 ug/mL), 1.17; in experiment [4] (setting [7]) it was 1.25; in experiment [4] (setting [8]), 1.16; in experiment [4] (setting [9]) it was 1.06.

As to `C=C(C)C1Cc2c(ccc3c2OC2COc4cc(OC)c(OC)cc4C2C3=O)O1` (stereo not drawn), the “NF-kB SEAP reporter activity” value in experiment [1] (setting [5]) is 1.87; in experiment [1] (setting [6]), 1.85; in experiment [2] (agonist: LPS (TLR4) 0.1 ug/mL), 3.13; in experiment [2] (setting [7]), 2.36; in experiment [2] (setting [8]), 1.27; in experiment [2] (setting [9]), 1.45.

As for `CCC1=CC2CN3CCc4c([nH]c5ccccc45)C(C(=O)OC)(C2)C13` (stereo not drawn), the “NF-kB SEAP reporter activity” value is 1.03 in experiment [1] (setting [5]); 1.11 in experiment [1] (setting [6]); 1.04 in experiment [2] (agonist: LPS (TLR4) 0.1 ug/mL); 1.06 in experiment [2] (setting [7]); 0.935 in experiment [2] (setting [8]); 1.03 in experiment [2] (setting [9]).

In the case of `COC1=CC2C3Cc4ccc(OC)c(O)c4C2(CCN3C)CC1=O.Cl` (stereo not drawn), the “NF-kB SEAP reporter activity” value was 0.858 in experiment [1] (setting [5]); 0.999 in experiment [1] (setting [6]); 0.877 in experiment [2] (agonist: LPS (TLR4) 0.1 ug/mL); 0.884 in experiment [2] (setting [7]); 1.16 in experiment [2] (setting [8]); 1.09 in experiment [2] (setting [9]).

`CN1C2CC(OC(=O)C(CO)c3ccccc3)CC1C1OC12` (stereo not drawn): the “NF-kB SEAP reporter activity” value in experiment [1] (setting [5]) amounted to 0.917; in experiment [1] (setting [6]), 1.04; in experiment [2] (agonist: LPS (TLR4) 0.1 ug/mL), 1.23; in experiment [2] (setting [7]), 1.02; in experiment [2] (setting [8]) it was 1.11; in experiment [2] (setting [9]), 1.58.

Consider `CN1Cc2c(ccc3c2OCO3)C2C(O)Cc3cc4c(cc3C21)OCO4` (stereo not drawn), for which the “NF-kB SEAP reporter activity” value in experiment [1] (setting [10]) is 1.6; in experiment [1] (setting [11]), 1.66; in experiment [3] (agonist: LPS (TLR4) 0.1 ug/mL), 2.16; in experiment [3] (setting [7]) it was 1.75; in experiment [3] (setting [8]) it was 1.42; in experiment [3] (setting [9]), 2.18.

Source of the values: the supplement of paper PMC10037445.
